The values that follow come from PubChem BioAssay (NCI).

Compounds without any hit were thinned out: in the full panel of roughly 83,000, 20% have a hit.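 For each line, cells grew in 96-well plates with the test compound present at a single concentration for 48 hours.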 Values without a mark were called inactive. Calls of active or inactive are those of the source. The calls were made as follows: active = growth percent below 10; inactive = the rest.

For the test, the system named is MDA-MB-468 breast. Nature of the test: NCI-60 one-dose screen, 48 h (100 = growth as untreated, 0 = no growth, -100 = all killed). Conditions: 10 µM unless noted.

Regarding `CN(C)CCCn1c2c(c3ccc(-c4ccn[nH]4)cc3c1=O)C(=O)c1ccccc1-2`, the growth was 35%.

`S=c1nc(-c2ccccn2)c(-c2ccccn2)n[nH]1`: the growth is 108%.

As for `CNC(=O)c1nn(C)c2c1C(C)(C)Cc1cnc(Nc3ccc(N4CCN(C)CC4)cc3)nc1-2`, the growth is -13.4% (active).

In the case of `c1ccc2oc(-c3cnc4nonc4n3)cc2c1`, the growth was 98.9%.

In the case of `C[C@]12CC[C@@H]3c4ccc(O)cc4CC[C@H]3[C@@H]1CC[C@@H]2NS(=O)(=O)c1ccc(C(F)(F)F)cc1`, the growth is 53%.

For `C=C1C(=O)O[C@H]2[C@H]1CC/C(COC(=O)/C=C\C(=O)NCc1ccc(Cn3c(=O)sn(CCCl)c3=O)cc1)=C\CC[C@@]1(C)O[C@@H]21`, the growth is 43%.

In the case of `S=C(Cc1ccccc1)N1CCN(c2ccccc2Cl)CC1`, the growth is 101%.

For `CCCS(=O)(=O)Nc1cccc(Nc2ncnc3cc(NC(=O)CCl)ccc23)c1Cl`, the growth was -41.8% (active).

`O=C(/C=C/c1cccc(Cl)c1)c1cccc(OCCCCOc2cccc(C(=O)/C=C/c3cccc(Cl)c3)c2)c1`: the growth was 99.2%.

`Cc1cccc(/C=C2\CN(C(=O)OC(C)(C)C)C/C(=C\c3cccc(C)c3)C2=O)c1`: the growth is 103%.

On to `CN1[C@@H]2CC[C@H]1/C(=C\c1ccccc1)C(=O)/C2=C/c1ccccc1`, for which the growth is 16.2%.

In the case of `COc1ccc(Cn2cc(C#N)c(N)c2C(C)=O)cc1`, the growth was 102%.

`CCOC(=O)Oc1c(OC)cc(C(=O)c2ccc(OC)c(OC(=O)CCl)c2OC)cc1OC`: the growth was 0.206% (active).

In the case of `COc1cc(-c2nn(C(=O)NCCN3CCN(C)CC3)cc2-c2ccncc2)ccc1Cl`, the growth was 60.9%.

For `CC(C)(C)c1nc2c(s1)c1nc(N)ncc1c1ccc(NS(=O)(=O)c3c(F)cccc3F)c(F)c12`, the growth was 60.2%.

As for `CSc1nc(=O)n(Cc2ccc(F)cc2)c(=O)n1Cc1ccc(C)cc1`, the growth is 112%.

Consider `Cc1ccc(OC(=O)c2ccc(Cl)cc2)cc1`, for which the growth is 105%.

With `O=C1C(=O)/C(=C/c2ccccc2)CCCCCC/C1=C/c1ccccc1`, the growth was 65.7%.

Consider `COc1cc2c(c(OC)c1OC)C(=O)CC(c1cccc(NC(=O)c3ccc(C#N)cc3)c1)O2` (configuration not stated), for which the growth is 48.8%.

Turning to `Cc1cccnc1NC(=S)Nc1ncccc1C`, the growth is 71.9%.

Take `CNC(=O)c1ccccc1CC1(O)c2ccccc2Oc2ccccc21`: the growth was 42.9%.

Take `CCCc1n(Cc2ccc3ccccc3c2)cc[n+]1Cc1ccc2ccccc2c1`: the growth is -45.4% (active).

On to `Nc1nc(N)c2cc(CNc3ccc(C(=O)NC(CC(=O)O)C(=O)O)cc3)ccc2n1` (configuration not stated), for which the growth was 61.4%.

On to `CC[C@H](C)[C@H]1NC(=O)[C@@H](N[C@](C)(O)[C@@H](N)CC(C)C)[C@@H](C)OC(=O)[C@H](Cc2ccc(OC)cc2)N(C)C(=O)[C@@H]2CCCN2C(=O)[C@H](CC(C)C)NC(=O)[C@@H](C)C(=O)[C@H](C(C)C)OC(=O)C[C@@H]1O`, for which the growth was -31.2% (active).

With `C/C=C1\SC(=S)NC1=O`, the growth is 114%.

Regarding `COc1ccc(/C=C/C(=O)c2ccc(NC(=O)CSc3nnc(-c4cc(OC)c(OC)c(OC)c4)o3)cc2)cc1`, the growth is -60.5% (active).

Consider `C/C=C(/C(=C/C)c1ccc(O)cc1)c1ccc(O)cc1`, for which the growth was -15.5% (active).

Turning to `COc1ccc(-c2ccc(-c3ccc(C(=N)N)o3)o2)cc1`, the growth is 15.3%.

In the case of `Cc1c(N2CN3C[C@H](C)N4CN(c5c(C)n(C)n(-c6ccccc6)c5=O)CN5C[C@@H](C)N(C2)C3C54)c(=O)n(-c2ccccc2)n1C` (some centres not stated), the growth is 97.1%.

As for `COc1ccc(-c2noc(C(=O)O)c2-c2cc(OC)c(OC)c(OC)c2)cc1`, the growth is 24.7%.

Consider `O=C(/C=C/c1ccc(Br)cc1)c1ccccc1`, for which the growth is 96.3%.

On to `COc1cccc2cc(-c3nc(C4CCC(C(=O)O)CC4)n4ncnc(N)c34)[nH]c12` (configuration not stated), for which the growth was -22.3% (active).

With `Cn1cc(-c2noc(-c3cn(C)c4ncc(Br)cc34)n2)c2cc(Cl)ccc21`, the growth is 82.3%.

In the case of `CCN(CC)CCNc1ccc(CO)c2sc3ccccc3c(=O)c12`, the growth is -41.4% (active).

As for `Cc1ccc(S(=O)(=O)Oc2ccc3sc4c(CO)ccc(NCCN(C)C)c4c(=O)c3c2)cc1`, the growth is -75.1% [100 µM] (active).

On to `COc1ccc(C(C)C=O)cc1` (configuration not stated), for which the growth is 134%.

For `C#C[C@]1(O)CC[C@H]2[C@@H]3CC=C4c5sc(C6CC6)nc5CC[C@]4(C)[C@H]3CC[C@@]21C`, the growth is 68.4%.

Turning to `COc1ccc(CC(C#N)c2cc3ccccc3[nH]2)cc1` (configuration not stated), the growth was 89.6%.

Consider `Cc1cc(C(=O)NOCCO)c(Nc2ccc(I)cc2F)n(C)c1=O`, for which the growth was 114%.

For `O=C1C2=C(C(=O)c3ccccc31)C(O)(S(=O)(=O)O)C(O)(S(=O)(=O)O)C1N=CC=CC21` (configuration not stated), the growth is 18.4%.

Consider `COc1cc(C2N=C(NNc3ccccc3)NC(C)=C2C(C)=O)ccc1O` (configuration not stated), for which the growth was 93.3%.

`CCCCCCCCCCCC[n+]1ccccc1` (tested in a mixture with another compound): the growth was -37.6% (active).

Take `O=c1cc(-c2ccc(OCc3ccccc3)cc2)oc2c(I)c(OCc3ccccc3)cc(OCc3ccccc3)c12`: the growth was 102%.

Regarding `CO[C@H]1CC(O[C@@H]2/C(C)=C/C[C@@H]3C[C@@H](C[C@]4(CC[C@H](C)[C@@H](C5CCCCC5)O4)O3)OC(=O)[C@@H]3C=C(C)/C(=N/O)[C@H]4OC/C(=C\C=C\[C@@H]2C)[C@]43O)O[C@@H](C)C1O` (some centres not stated), the growth was -87% (active).

Take `C=CCCCCCCCCC(=O)OC(C)C`: the growth was 97.5%.

With `Cc1cc(=O)oc2cc(OCCn3c(C)nn(-c4ccc(Cl)cc4)c3=O)ccc12`, the growth is 16.1%.

Consider `Cn1c(=O)cc2c3c(c(NCCCO)ccc31)C(=O)c1ccccc1-2`, for which the growth was 39.8%.

Turning to `O=S(=O)(CCN1CCOCC1)Nc1cc(-c2ccc3ncnc(Nc4ccc(F)c(Cl)c4)c3c2)cnc1Cl`, the growth is -34.4% (active).

Regarding `N#Cc1cccc(CN2CCC3=C(C2)C(=O)N(Cc2ccc(Cl)cc2)C2=NCCCN23)c1`, the growth was -16.1% (active).

With `O=C(NCCNc1cc(-c2cn(-c3ccccc3)nc2-c2cccc(O)c2)ccn1)Nc1ccccc1`, the growth is 64.9%.

Turning to `O=C(CCCCCCNC(=O)C(O)(O)C(F)(F)F)Nc1ccc(Br)cc1`, the growth was 8.56% (active).

Consider `Cc1cc(C)c2c(n1)sc1c(Nc3ccc(OCc4ccccc4)cc3)ncnc12`, for which the growth was 101%.

`O=C(O)[C@@H]1c2ccccc2-c2ccccc2[C@H]1C(=O)O`: the growth is 97.5%.

Regarding `Cc1cc(N(CCCNc2ccnc3cc(Cl)ccc23)Cc2ccccn2)nc(N2CCOCC2)n1`, the growth was 78.8%.

For the molecule `COc1ccc(C(=O)/C=C/c2sc(Cl)nc2Cl)cc1`, the growth was -13.8% (active).

Take `COc1ccc(N)cc1C(=O)Nc1cccc(-c2cc(=O)c3c(OC)c(OC)c(OC)cc3o2)c1`: the growth was 55.9%.

On to `CS(=O)(=O)Nc1cc(-c2ccc3ncc(C#N)c(NCc4ccccc4F)c3c2)cnc1Cl`, for which the growth was -16.8% (active).

Consider `COc1cccc(-c2nc3sccn3c2-c2ccnc(NCCNS(=O)(=O)c3ccccc3)n2)c1`, for which the growth is 67.4%.

`Cn1c2ccccc2c2nn(Cc3ccccc3)c(=O)nc21`: the growth was 106%.

For `Cc1nc(N2CCOCC2)sc1S(N)(=O)=O`, the growth was 97%.

In the case of `CC1(C)CC(O)CCCCCCOc2c(CN)cccc2NC(=O)c2nc(cnc2N)-c2ccc(cc2)S1(=O)=O` (configuration not stated), the growth is 6.87% (active).

On to `C#C[C@]1(O)CC[C@H]2[C@@H]3CC=C4c5sc(Nc6nc(C)cc(OC)n6)nc5CC[C@]4(C)[C@H]3CC[C@@]21C`, for which the growth is 63.1%.

Take `CCCc1n(Cc2ccc3ccccc3n2)cc[n+]1Cc1ccc2ccccc2c1`: the growth was -28.4% (active).

In the case of `C/C(=C(/c1ccccc1)c1ccc(N2C(=O)c3cccc4c(N5CCN(C)CC5)ccc(c34)C2=O)cc1)c1ccccc1`, the growth is 42.5%.

Take `C#Cc1nc2ccccc2c(=O)[nH]1`: the growth is -46.9% (active).

On to `CCOc1ccccc1C(=O)OCC(=O)Nc1cccc(S(=O)(=O)N(C)C)c1`, for which the growth was 84.7%.

In the case of `COC1=C(OC)C(=O)C(OC)=C(OC)C1=O`, the growth is 33.4%.

In the case of `CCS(=O)(=O)Nc1cccc(Nc2c3cccc(C)c3nc3c(C)cccc23)c1OC`, the growth is 37.7%.

Consider `CCCCc1ccc(N=Nc2ccc(OCC[N+](C)(C)C)cc2)cc1`, for which the growth is 4.13% (active).

Turning to `S=C1SCN(Cc2ccccc2)CN1Cc1ccco1`, the growth is 31.9%.

With `O=[N+]([O-])c1ccc(S(=O)(=O)N2CCN(c3ccnc4cc(Cl)ccc34)CC2)c([N+](=O)[O-])c1`, the growth was 82.7%.

In the case of `Nc1c(C(=O)Nc2ccncc2)sc2nc3c(cc12)C(O)CCC3` (configuration not stated), the growth was 88.5%.

Regarding `Cn1c(/C=C(\C#N)c2cccc(C(F)(F)F)c2)nc2c(N3CCOCC3)nc(Cl)nc21`, the growth was -40.3% (active).

For the molecule `CN(C)CCOc1ccccc1NC1=C(Cl)C(=O)C(Nc2ccccc2OCCN(C)C)=C(Cl)C1=O`, the growth is -53.6% (active).

Turning to `COc1cccc(C(=O)NC(c2ccc(C)cc2)c2cc(Cl)c3cccnc3c2O)c1` (configuration not stated), the growth was -8.72% (active).

For the molecule `Cc1nc(N)nc2c1CCC(Nc1ccccc1)S2` (configuration not stated), the growth was 100%.

Consider `CC(CCC#N)(CCC#N)C(=O)c1ccccc1`, for which the growth is 106%.

Regarding `N#C/C(=C\c1ccc2ccccc2c1)c1cc2ccccc2[nH]1`, the growth was 30.5%.

Take `CCN(CC)CCCC(C)Nc1ccnc2cc(Cl)c(SCc3ccccc3)cc12` (configuration not stated): the growth is -88.5% (active).

Consider `COc1cc(-c2nn(-c3ccc(Br)cc3)cc2C(=O)O)ccc1O`, for which the growth was 103%.

As to `Cc1ccc(-n2nc3c(c(C#N)c2=O)CC(c2ccccc2[N+](=O)[O-])C([N+](=O)[O-])=C3O)cc1` (configuration not stated), the growth is 94%.

As to `Cc1ccc(S(=O)(=O)Oc2ccc3sc4cccc(NCCN(C)C)c4c(=O)c3c2)cc1`, the growth was -91.7% (active).
